# Compound: CN[C@@H]1C[C@H]2O[C@@](C)([C@@H]1OC)n1c3ccccc3c3c4c(c5c6ccccc6n2c5c31)C(=O)NC4 [staurosporine]
# Assay: log2 fold change of tryptic peptide abundance, ligand vs vehicle (limited proteolysis) (log2 ratio); higher = more trypsin-susceptible (destabilized)
# Details: ligand concentration: 20 uM; sample: K562 cleared lysate; digestion: 4 min, 22 C (HT-PELSA RT4min, Orbitrap Astral)
# Chain of UniProt Q14376 (Q14376 whole entry): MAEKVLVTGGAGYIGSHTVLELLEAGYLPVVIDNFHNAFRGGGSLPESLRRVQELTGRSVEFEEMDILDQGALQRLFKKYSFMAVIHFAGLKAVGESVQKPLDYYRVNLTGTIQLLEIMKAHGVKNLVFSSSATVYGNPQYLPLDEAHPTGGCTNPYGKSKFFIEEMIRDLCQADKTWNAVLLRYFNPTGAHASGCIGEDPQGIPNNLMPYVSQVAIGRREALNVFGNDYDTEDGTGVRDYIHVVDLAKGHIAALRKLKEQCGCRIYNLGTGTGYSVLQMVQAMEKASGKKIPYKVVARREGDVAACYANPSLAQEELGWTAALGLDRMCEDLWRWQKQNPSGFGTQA
# Chain of UniProt Q96CW1 (Q96CW1 whole entry): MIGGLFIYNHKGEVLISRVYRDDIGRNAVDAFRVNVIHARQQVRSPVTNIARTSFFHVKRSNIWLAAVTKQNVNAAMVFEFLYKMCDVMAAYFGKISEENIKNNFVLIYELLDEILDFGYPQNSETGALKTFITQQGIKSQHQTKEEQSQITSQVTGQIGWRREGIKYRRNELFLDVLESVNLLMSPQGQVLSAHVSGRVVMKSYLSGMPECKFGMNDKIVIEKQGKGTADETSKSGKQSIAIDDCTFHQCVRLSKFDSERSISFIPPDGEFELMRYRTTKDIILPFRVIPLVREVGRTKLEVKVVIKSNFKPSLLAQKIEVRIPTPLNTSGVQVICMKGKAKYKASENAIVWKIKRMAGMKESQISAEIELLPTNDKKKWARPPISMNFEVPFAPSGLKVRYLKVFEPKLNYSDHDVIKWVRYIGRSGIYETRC
# Chain of UniProt Q15208 (Q15208 whole entry, looked up): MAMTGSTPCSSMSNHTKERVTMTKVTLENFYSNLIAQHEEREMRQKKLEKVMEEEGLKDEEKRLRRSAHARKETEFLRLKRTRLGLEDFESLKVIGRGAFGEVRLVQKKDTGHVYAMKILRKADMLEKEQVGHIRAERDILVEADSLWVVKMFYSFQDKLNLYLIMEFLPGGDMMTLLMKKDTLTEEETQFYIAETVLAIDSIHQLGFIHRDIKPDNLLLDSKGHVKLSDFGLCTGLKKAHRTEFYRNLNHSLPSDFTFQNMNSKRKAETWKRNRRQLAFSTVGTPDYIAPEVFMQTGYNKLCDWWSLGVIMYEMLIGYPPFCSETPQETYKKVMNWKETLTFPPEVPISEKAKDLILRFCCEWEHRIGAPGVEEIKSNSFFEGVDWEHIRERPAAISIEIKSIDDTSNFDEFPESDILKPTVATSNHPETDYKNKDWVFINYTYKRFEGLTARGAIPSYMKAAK
# Chain of UniProt Q9BQG0 (Q9BQG0 whole entry): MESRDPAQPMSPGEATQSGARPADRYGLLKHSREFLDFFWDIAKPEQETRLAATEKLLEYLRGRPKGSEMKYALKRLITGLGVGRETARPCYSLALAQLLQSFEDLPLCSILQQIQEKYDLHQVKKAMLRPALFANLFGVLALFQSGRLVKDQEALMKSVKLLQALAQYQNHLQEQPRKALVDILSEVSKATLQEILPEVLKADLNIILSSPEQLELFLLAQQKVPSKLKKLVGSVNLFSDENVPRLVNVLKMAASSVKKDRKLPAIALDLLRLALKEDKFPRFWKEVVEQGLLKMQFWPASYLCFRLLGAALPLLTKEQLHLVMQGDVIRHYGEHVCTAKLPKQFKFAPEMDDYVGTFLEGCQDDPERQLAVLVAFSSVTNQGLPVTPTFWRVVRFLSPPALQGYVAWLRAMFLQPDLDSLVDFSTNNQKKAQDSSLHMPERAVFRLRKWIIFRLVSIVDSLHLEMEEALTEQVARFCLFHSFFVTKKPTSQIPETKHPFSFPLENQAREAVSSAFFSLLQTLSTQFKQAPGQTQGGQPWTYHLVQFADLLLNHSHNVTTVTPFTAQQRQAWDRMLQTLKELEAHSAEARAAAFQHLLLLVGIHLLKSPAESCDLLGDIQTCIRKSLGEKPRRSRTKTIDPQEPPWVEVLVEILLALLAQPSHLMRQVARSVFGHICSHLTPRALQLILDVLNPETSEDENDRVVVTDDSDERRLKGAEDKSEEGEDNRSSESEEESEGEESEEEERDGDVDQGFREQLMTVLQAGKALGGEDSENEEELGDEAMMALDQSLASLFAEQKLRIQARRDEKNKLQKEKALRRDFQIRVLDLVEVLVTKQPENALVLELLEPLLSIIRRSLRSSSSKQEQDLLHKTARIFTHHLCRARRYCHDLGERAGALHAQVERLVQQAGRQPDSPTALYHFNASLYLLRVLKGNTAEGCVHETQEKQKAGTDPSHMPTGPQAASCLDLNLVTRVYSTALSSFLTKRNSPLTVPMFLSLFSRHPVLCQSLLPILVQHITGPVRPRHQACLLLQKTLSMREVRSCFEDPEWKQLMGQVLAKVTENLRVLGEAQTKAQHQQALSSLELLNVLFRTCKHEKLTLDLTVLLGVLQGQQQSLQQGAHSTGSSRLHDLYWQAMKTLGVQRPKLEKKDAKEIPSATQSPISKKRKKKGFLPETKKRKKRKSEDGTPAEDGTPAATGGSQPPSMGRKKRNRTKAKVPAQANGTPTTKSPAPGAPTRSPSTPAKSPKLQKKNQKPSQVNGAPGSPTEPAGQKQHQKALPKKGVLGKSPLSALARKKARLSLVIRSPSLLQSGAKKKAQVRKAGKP
# Chain of UniProt Q6ICG6 (Q6ICG6 whole entry): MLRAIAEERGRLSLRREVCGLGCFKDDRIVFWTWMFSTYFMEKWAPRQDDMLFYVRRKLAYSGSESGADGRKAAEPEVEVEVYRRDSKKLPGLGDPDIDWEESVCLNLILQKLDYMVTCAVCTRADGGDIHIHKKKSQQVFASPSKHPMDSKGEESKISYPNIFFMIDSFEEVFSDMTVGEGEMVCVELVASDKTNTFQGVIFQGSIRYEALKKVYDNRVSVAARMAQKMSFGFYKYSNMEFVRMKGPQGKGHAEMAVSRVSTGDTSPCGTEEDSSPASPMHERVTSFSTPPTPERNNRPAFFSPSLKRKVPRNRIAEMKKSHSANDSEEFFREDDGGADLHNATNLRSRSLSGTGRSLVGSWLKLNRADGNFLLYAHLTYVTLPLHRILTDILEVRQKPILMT
# Chain of UniProt Q8N5S9 (Q8N5S9 whole entry, looked up): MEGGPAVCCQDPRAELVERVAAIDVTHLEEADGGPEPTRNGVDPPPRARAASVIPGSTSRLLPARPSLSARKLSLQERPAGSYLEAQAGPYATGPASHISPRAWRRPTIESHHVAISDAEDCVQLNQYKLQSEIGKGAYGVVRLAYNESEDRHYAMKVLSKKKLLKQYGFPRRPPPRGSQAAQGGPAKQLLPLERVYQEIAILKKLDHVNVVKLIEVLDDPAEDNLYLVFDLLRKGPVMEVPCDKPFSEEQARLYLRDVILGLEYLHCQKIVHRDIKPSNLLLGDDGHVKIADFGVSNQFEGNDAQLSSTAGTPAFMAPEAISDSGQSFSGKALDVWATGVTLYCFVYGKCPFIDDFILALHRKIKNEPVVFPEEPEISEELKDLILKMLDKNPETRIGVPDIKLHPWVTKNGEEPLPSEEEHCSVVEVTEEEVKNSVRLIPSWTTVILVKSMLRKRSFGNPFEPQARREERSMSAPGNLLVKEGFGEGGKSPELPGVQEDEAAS
row,Target,log2 fold change
1,"CAMKK1 (peptide sequence: DIKPSNLLLGDDGHVK, peptide start residue: 275) (UniProt Q8N5S9)",-3.71
2,"LAMA5 (peptide sequence: TFQLDTAVDRPCAR, peptide start residue: 2918) (UniProt O15230)",1.14
3,"RPL4 (peptide sequence: MFAPTKTWR, peptide start residue: 101) (UniProt P36578)",0.751
4,"MYBBP1A (peptide sequence: VLKGNTAEGCVHETQEK, peptide start residue: 933) (UniProt Q9BQG0)",2.16
5,"GALE (peptide sequence: MCEDLWR, peptide start residue: 329) (UniProt Q14376)",0.379
6,"UniProt Q96CW1 (peptide sequence: TFITQQGIK, peptide start residue: 131)",0.558
7,"UniProt Q6ICG6 (peptide sequence: KAAEPEVEVEVYRR, peptide start residue: 72)",-1.02
8,"UniProt Q15208 (peptide sequence: VMEEEGLKDEEKR, peptide start residue: 51)",0.382
